Compounds with a hit are over-represented: about 31% of the library has one in this group of screens.
CYP2C9 activ = increases human cytochrome P450 2C9 activity | P11712 | recombinant CYP2C9, luciferin-H conversion, luminescence; active compounds read high; factor 1 = untreated enzyme, 0 = blocked | activation factor at 5 µM | 96,000 tested, 1.4% active;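 active = activation factor of 2 or more for CYP2C9 at a 5 µM dose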;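 note: 0 = sulfaphenazole-blocked wells and 1 = vehicle-only wells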
CYP2C19 activ = activators of human cytochrome P450 2C19; P33261; recombinant CYP2C19, luciferin-H EGE luminescence; active compounds read high; 0 = fully inhibited enzyme, 1 = untreated enzyme; activation factor at 5 µM; 96,000 tested, under 10 active;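 active = activation factor of at least 2 at 5 µM in the primary screen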;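 note: 0 = wells with 2.5 mM tranylcypromine and 1 = vehicle-only wells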
Target sequence (P33261 whole entry, looked up): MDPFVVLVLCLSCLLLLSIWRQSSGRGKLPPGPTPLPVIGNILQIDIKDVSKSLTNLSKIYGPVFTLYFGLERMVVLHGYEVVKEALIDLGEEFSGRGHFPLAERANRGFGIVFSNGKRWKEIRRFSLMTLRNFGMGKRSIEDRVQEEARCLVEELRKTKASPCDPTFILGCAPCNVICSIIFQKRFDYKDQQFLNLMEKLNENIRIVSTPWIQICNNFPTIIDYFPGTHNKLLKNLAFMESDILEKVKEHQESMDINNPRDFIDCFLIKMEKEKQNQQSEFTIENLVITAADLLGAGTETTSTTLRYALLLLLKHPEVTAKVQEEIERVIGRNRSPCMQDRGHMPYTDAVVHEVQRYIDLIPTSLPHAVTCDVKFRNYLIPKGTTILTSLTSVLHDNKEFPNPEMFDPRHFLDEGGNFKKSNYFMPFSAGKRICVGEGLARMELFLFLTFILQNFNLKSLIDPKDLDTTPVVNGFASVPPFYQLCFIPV
CYP2C19 inh = blocks human cytochrome P450 2C19. CYP2C19 Supersomes, luciferin-H EGE luminescence, 30 min. P33261. AID 778. inhibition, % at 5 µM. 96,000 tested, 21% active;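 active = CYP2C19 inhibition above a set limit at 5 µM in the primary screen, cut at about 50% in these data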;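 note: plate controls were negative control wells for no effect and 2.5 mM tranylcypromine positive control for full effect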
CYP2C9 inhib = inhibitors of human CYP2C9. CYP2C9 Supersomes, luciferin-H conversion, luminescence. 96,000 tested, 20% active. inhibition, % at 5 µM. AID 777. P11712;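 active = blocking of liver enzyme CYP2C9 beyond about 50% at 5 µM, limit read from the data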
* marks the source's active call; other numbers are inactive results.

SMILES | CYP2C9 activ | CYP2C19 activ | CYP2C19 inh | CYP2C9 inhib
O=C(COc1ccc(S(=O)(=O)N2CCOCC2)cc1)Nc1ccccc1C(F)(F)F | 0.8 | 0.9 | 9 | 16
COc1ccc(C(=O)OCC(=O)Nc2ccc(F)cc2F)cc1OC | 0.9 | 0.7 | 28 | 9
CCOC(=O)c1ccc2c(c1)N(CC(=O)N1CCCC1)C(=O)C(C)(C)O2 | 0.7 | 0.9 | 5 | 34
N#Cc1ccc(N2CCN(C(=O)c3cccc(F)c3)CC2)c(F)c1 | 0.7 | 0.1 | 92* | 31
CCOC(=O)c1c(NC(=O)CN2CCCCC2)sc2c1CCN(C(=O)OCC)C2 | 0.5 | 0.3 | 65* | 47
CCn1c2ccccc2c2cc(C3C(C#N)=C(N)OC4=C3C(=O)CC(C)(C)C4)ccc21 (stereo not given) | 0.4 | 1 | 2 | 57*
O=C(CN1CCOc2ccccc21)NC1CCN(Cc2ccccc2)CC1 | 0.8 | 0.9 | 8 | 16
CC(=O)C1=C(O)C(=O)N(CCN(C)C)C1c1ccc(Cl)cc1 (stereo not given) | 1.1 | 1.1 | -9 | -13
C=CCNC(=O)CN(c1ccccc1OCC)S(=O)(=O)c1ccc(C)cc1 | 0.3 | 0.3 | 66* | 68*
O=C(CC(SCCO)c1ccc2c(c1)OCO2)c1cccs1 (stereo not given) | 0.1 | 0 | 100* | 95*
COCc1cc(=O)[nH]c(/N=C(\N)Nc2ccccc2C)n1 | 1 | 1 | -5 | -1
N#CC1(c2ccccc2)CCCN1C(=O)c1ccc(Br)o1 (stereo not given) | 0.8 | 0.7 | 29 | 17
O=S(=O)(Nc1ccc(N2CCCCC2)cc1)c1cccc2cccnc12 | 1.1 | 0.9 | 8 | -6
CCCCn1c(SCC(=O)c2ccc3c(c2)OCCO3)nnc1-c1ccco1 | 0.4 | 0.5 | 48 | 56*
COc1cccc(S(=O)(=O)NCc2ccc(C(=O)NCC3CCCO3)cc2)c1 (stereo not given) | 0.9 | 0.9 | 15 | 6
CCc1cccc(NC(=O)CS(=O)Cc2nc(-c3ccc(C)cc3)oc2C)c1 (stereo not given) | 0.1 | 0.2 | 77* | 88*
Cc1ccc(NC(=S)NCc2cccnc2)cc1 | 0.9 | 0.3 | 70* | 14
Cn1sc(NC(=O)c2cccc(Cl)c2)nc1=O | 0.9 | 1 | -3 | 6
Cn1c(SCC(=O)NC2CC2)nnc1-c1cccc(NC(=O)c2ccccc2F)c1 | 0.9 | 0.8 | 24 | 10
CCOc1cc(CNc2ccc3c(c2)CCC3)ccc1OC | 0.8 | 0.4 | 56* | 23
CCN(c1ccccc1)S(=O)(=O)c1ccc(C(=O)Nc2nnc(COC)o2)cc1 | 0.3 | 1.1 | -8 | 70*
Cc1nc(NC(=O)c2ccccc2)sc1-c1csc(NCc2ccccc2)n1 | 0.3 | 0.5 | 51* | 66*
Nc1nc(CSc2n[nH]c(-c3ccccc3)n2)nc(Nc2ccccc2)n1 | 0.5 | 0.8 | 24 | 46
CC1CCN(S(=O)(=O)c2cc(Br)cc(C(=O)NC3=NCCS3)c2)CC1 | 0.6 | 0.3 | 68* | 45
CCc1cccc(CC)c1NC(=O)C1SC(=Nc2ccccc2C)C(c2nc3ccccc3s2)=C1N (stereo not given) | 1 | 1.1 | -12 | -2
SMILES | CYP2C9 activ | CYP2C19 activ | CYP2C19 inh | CYP2C9 inhib
Cc1occc1C(=O)NCCc1ccc(Cl)cc1 | 0.9 | 0.4 | 57* | 6
Cc1cnc(NC(=O)COc2ccccc2)s1 | 0.7 | 0.3 | 66* | 34
O=C1C2=C(Nc3ccccc3SC2c2ccco2)c2ccccc21 (stereo not given) | 0.2 | 0.8 | 19 | 78*
COc1ccc(C)cc1-n1nnnc1SCC(=O)NC(=O)NCc1ccco1 | 1.1 | 0.7 | 34 | -10
O=C(CN1CCOCC1)Nc1ccccc1-c1ccccc1 | 1 | 0.8 | 24 | -1
COc1ccccc1C(=O)N1CCc2ccccc21 | 1.1 | 0.8 | 19 | -11
CCn1nc(C)c(/C=N/NC(=O)c2ccoc2C)c1C | 0.9 | 0.6 | 39 | 14
Cc1ccccc1-c1nn[nH]n1 | 1.1 | 1.1 | -9 | -6
S=C(NCc1ccccn1)Nc1ccc(Cl)cc1Cl | 1 | 0.3 | 66* | 4
COCCNC(=O)CSc1ncnc2sccc12 | 1 | 1.1 | -7 | 4
CCOC(=O)N1CCN(C(=O)c2ccc(CS(=O)(=O)c3c(Cl)cccc3Cl)o2)CC1 | 1 | 1 | -5 | 2
CCCCc1nc2ccccc2c(C(=O)O)c1C | 0.8 | 0.9 | 8 | 16
CC(=O)c1ccc(NC(=O)Nc2ccccc2)cc1 | 0.4 | 0.5 | 50* | 63*
O=C(CCCC(=O)OCC(=O)NC1CCCC1)Nc1ccccn1 | 1 | 1.1 | -5 | -4
CCOc1ccc(-n2c(SCC(=O)Nc3ccc(OC)cc3)nc3c(c2=O)SCC3)cc1 | 0.6 | 0.7 | 35 | 42
O=C(NC1CC1)c1sccc1-n1cccc1 | 0.5 | 0.8 | 15 | 47
CCOC(=O)C1CCCCN1Cc1cccc(C(F)(F)F)c1 (stereo not given) | 0.8 | 0.8 | 17 | 18
CCc1nnc(SCc2ccc(C(=O)OC)o2)n1N | 0.9 | 0.6 | 37 | 12
COc1ccc(OCc2nn3c(-c4cccc(OC)c4)nnc3s2)cc1 | 0.7 | 0.5 | 51* | 34
Cc1ccc(S(=O)(=O)N(CC(=O)N2CCCCCC2)c2ccccc2)cc1 | 0.7 | 0.9 | 12 | 32
CCc1nnc(NC(=O)CSc2ncc(-c3ccccc3)[nH]2)s1 | 0.3 | 0.7 | 25 | 66*
COc1ccc(S(=O)(=O)N2CCN(C(=O)c3cccc(Cl)c3)CC2)cc1 | 0.9 | 0.6 | 39 | 15
COc1ccc(CN2CCN(C(=O)c3cccs3)CC2)c(OC)c1OC | 1.1 | 0.8 | 24 | -10
COCCN1C(=O)C(O)=C(C(=O)c2ccco2)C1c1cccc(Oc2ccccc2)c1 (stereo not given) | 0.7 | 1.1 | -15 | 32
O=C1c2ccccc2C(=O)C12Cc1ccccc1N1CCN(c3ccccc3)CC12 (stereo not given) | 0.2 | 0.4 | 56* | 76*
SMILES | CYP2C9 activ | CYP2C19 activ | CYP2C19 inh | CYP2C9 inhib
COc1cccc(C(=O)NC2CC3CCCC(C2)N3CC(=O)Nc2ccc(N(C)C)cc2)c1 (stereo not given) | 0.2 | 0.6 | 38 | 79*
Cc1ccc(NC(=O)c2oc3c(c2C)C(=O)CC(C)(C)C3)cc1 | 0.9 | 0.2 | 77* | 11
O=C1c2[nH]nc(-c3ccccc3O)c2C(c2cccc(Cl)c2)N1Cc1ccco1 (stereo not given) | 0 | 0.1 | 87* | 95*
CCC1(C)Cc2c(sc3nc4n(c(=O)c23)CCS4)CO1 (stereo not given) | 0.5 | 0.4 | 64* | 51*
CS(=O)(=O)N(CC(=O)NCC1CCCO1)Cc1ccc(Cl)cc1 (stereo not given) | 1 | 0.2 | 78* | 4
Cc1ccc(Nc2cnn(C34CC5CC(CC(CC(=O)O)(C5)C3)C4)c(=O)c2Cl)cc1 | 1 | 1.1 | -13 | -2
CCOc1ccccc1-c1nnc(SCC(=O)NC2CC3CCC2C3)n1CC (stereo not given) | 0.5 | 0.2 | 77* | 47
CCn1c(SCC(=O)c2ccc3c(c2)OCCO3)nnc1C(C)C | 0.9 | 0.1 | 94* | 11
CCn1c(CNc2ccc(C(=O)O)cc2)nc2ccccc21 | 1 | 0.9 | 5 | 0
CCOC(=O)c1sc(Nc2ccc(C)cc2C)nc1C | 0.1 | 0.8 | 17 | 88*
CCOC(=O)C1CCCCN1Cc1ccccc1C(F)(F)F (stereo not given) | 0.5 | 0 | 95* | 52*

Screening results deposited in PubChem BioAssay by Sanford-Burnham Center for Chemical Genomics.
